{"source": "PubChem BioAssay AID743279", "about": "(National Center for Advancing Translational Sciences (NCATS), 2014)", "note": "The whole screen tested about 360,000 compounds, of which about 17,000 (4.7%) were called active. Inconclusive results (about 5%) are left out. The sample as a whole holds a higher share of actives than the screen did. A number with no mark means an inactive call. Rule as the data show it: active = activity change below about -50%; inconclusive = mostly about -30% to -49%; inactive = weaker than that.", "data": [{"experiment": "qHTS for Inhibitors of Inflammasome Signaling: IL-1-beta AlphaLISA Primary Screen", "settings": "THP-1 LPS/ATP IL-1B secretion, 16 h; at 57.5 µM, hits give low values", "outline": "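THP-1 cells pretreated 1 hr with compounds (up to 57.5 uM final), then stimulated with LPS (250 ng/mL final) plus ATP (1.25 mM final); secreted IL-1B measured by AlphaLISA after 16 hr, decreased signal indicating inhibition.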", "values": [{"molecule": "CC(C)C(C)(C#N)NC(=O)CSc1nc2scc(-c3ccccc3)c2c(=O)[nH]1", "note": "(stereo not given); also: % is scaled to controls: 0 for no effect and ±100 for the full control effect", "activity change": "18.7%"}, {"molecule": "Cc1cc2oc(=O)cc(CN(C)Cc3ccccc3)c2cc1Cl", "activity change": "-8.49%"}, {"molecule": "CCOc1cccc(/C=C/c2ccc3ccccc3n2)c1OC(C)=O", "activity change": "-92% (active)"}, {"molecule": "CN1CCN(c2ccc([N+](=O)[O-])c(Sc3nc4ccccc4[nH]3)c2)CC1", "activity change": "-26.9%"}, {"molecule": "COc1cc(/C=C2\\SC(=O)NC2=O)ccc1OCc1ccc(Cl)nc1", "activity change": "11.8%"}, {"molecule": "COc1ccc(Cl)cc1C(=O)NNC(=O)c1nc2nc(C)cc(C)n2n1", "activity change": "27%"}, {"molecule": "CCC(CC)COC(=O)C1=C(C)NC(=O)NC1c1ccc([N+](=O)[O-])cc1", "note": "(stereo not given)", "activity change": "-2.87%"}, {"molecule": "Cc1ccc(C(=O)CSc2ccccc2C(=O)O)cc1", "activity change": "5.18%"}, {"molecule": "O=C1C=C(c2ccc(Cl)cc2)C(=O)N1Nc1ccccc1", "activity change": "-76.1% (active)"}, {"molecule": "O=P(c1ccc2c(c1)OCCO2)(N1CCOCC1)N1CCOCC1", "activity change": "8.69%"}, {"molecule": "Cc1ccc(C(=O)N/C(=C/c2ccc(-c3cccc([N+](=O)[O-])c3)o2)C(=O)NCCCN(C)C)cc1", "activity change": "-105% (active)"}, {"molecule": "CN(CC(=O)Nc1ccc(Cl)cc1)C(=O)CNC(=O)c1ccc2ccccc2c1", "activity change": "-102% (active)"}, {"molecule": "Cc1ccc(-c2noc(CSc3nnc(-c4ccncc4)n3-c3ccc(F)cc3)n2)cc1", "activity change": "-15.2%"}, {"molecule": "COC(=O)[C@]12CCCCC=C1N(Cc1ccco1)C(=O)[C@H](CC(=O)NCCCCc1ccccc1)C2", "activity change": "4%"}, {"molecule": "O=C(C1=C[C@H](c2coc3ccccc3c2=O)C[C@H](OCc2ccc(CO)cc2)O1)N1CCN(Cc2ccccc2)CC1", "activity change": "-63.5% (active)"}, {"molecule": "COc1cc(OC)c(C(=O)NCc2ccc3c(c2)OCO3)cc1OC", "activity change": "38%"}, {"molecule": "O=C1NCC(Nc2ccccc2)C(=O)N1", "note": "(stereo not given)", "activity change": "11.9%"}, {"molecule": "O=C(Nc1ccc(Cl)cn1)c1ccccc1-c1ccccc1", "activity change": "7.39%"}, {"molecule": "Fc1ccc(-c2ccc(-c3nn4c(-c5ccco5)nnc4s3)o2)cc1", "activity change": "-8.52%"}, {"molecule": "Cc1ccccc1S(=O)(=O)NC(=O)C1(C)CCN1C(=O)C1(c2ccc(Cl)cc2)CC1", "note": "(stereo not given)", "activity change": "22.8%"}, {"molecule": "Cc1ccc(NC(=O)CN(C)Cc2ccc(F)cc2)c([N+](=O)[O-])c1", "activity change": "-62.3% (active)"}, {"molecule": "O=C1C=C(NS(=O)(=O)c2ccccc2)C(=O)c2ccccc21", "activity change": "-0.814%"}, {"molecule": "NC(=O)C1CCN(C(=O)CC2C(=O)NCCN2Cc2cccc(Oc3ccccc3)c2)CC1", "note": "(stereo not given)", "activity change": "-6.56%"}, {"molecule": "Cc1cccc(C)c1NC(=S)N1CCCCCC1", "activity change": "5.87%"}, {"molecule": "O=C(COC(=O)COc1ccccc1F)Nc1cccc(S(=O)(=O)N2CCCCC2)c1", "activity change": "-4.52%"}, {"molecule": "N#CCSc1ccccc1NC(=O)CN1C(=O)NC(CCc2ccccc2)C1=O", "note": "(stereo not given)", "activity change": "12.1%"}, {"molecule": "COc1cccc2sc(N(CCCN(C)C)C(=O)C(c3ccccc3)c3ccccc3)nc12", "activity change": "-104% (active)"}, {"molecule": "CSCCC(NC(=O)COc1ccccc1)C(=O)OCCOc1ccc(F)cc1", "note": "(stereo not given)", "activity change": "5.31%"}, {"molecule": "COc1cccc(NC(=O)CN(C)C(=O)c2cc(Cl)nc3ccccc23)c1", "activity change": "17.2%"}, {"molecule": "COc1ccc(NS(=O)(=O)c2ccc(F)cc2F)cn1", "activity change": "0.798%"}, {"molecule": "CC(C)C(NC(=O)OCc1ccccc1)C(=O)OCC(=O)N1C(C)CCCC1C", "note": "(stereo not given)", "activity change": "-2.86%"}, {"molecule": "CC(C)Oc1ccc(Oc2ccc(C(F)(F)F)cn2)cc1", "activity change": "-23.6%"}, {"molecule": "Cc1cccc2[nH]c(CN(C)C(=O)C3CCC(=O)N(CCc4ccccc4)C3)nc12", "note": "(stereo not given)", "activity change": "0%"}, {"molecule": "CN1CCN(C2Cc3ccc(Cl)cc3Sc3ccc(F)cc32)CC1", "note": "(stereo not given)", "activity change": "-63.5% (active)"}, {"molecule": "OC[C@@H]1CN(Cc2ccc(-c3ccccc3)cc2)C[C@H](n2cnc3c(NC4CCCC4)ncnc32)O1", "activity change": "-3.87%"}, {"molecule": "COc1ccc(S(=O)(=O)N2CCOCC2)cc1NC(=O)COc1ccccc1", "activity change": "6.58%"}, {"molecule": "CCCc1c(-c2ccccc2F)ncn1Cc1ccccc1OC", "activity change": "-24.5%"}, {"molecule": "COc1ccc(-n2cnc3cc(NCc4ccco4)ccc32)cc1", "activity change": "-17.9%"}, {"molecule": "CCN(C(=O)COc1ccc(C(=O)c2ccccc2)cc1)c1ccccc1", "activity change": "-69.8% (active)"}, {"molecule": "O=C(CN1CCN(c2ncc(C(F)(F)F)cc2Cl)CC1)Nc1ccc2c(c1)OCO2", "activity change": "-50.6% (active)"}, {"molecule": "COc1ccc2sc(N(CCCN(C)C)C(=O)c3ccc(S(=O)(=O)N(C)C4CCCCC4)cc3)nc2c1", "activity change": "-72.4% (active)"}, {"molecule": "CC(=O)Oc1ccc(N(C(C)=O)S(=O)(=O)c2ccc3ccccc3c2)cc1Br", "activity change": "-50% (active)"}, {"molecule": "O=C(O)CC1(CC(=O)Nc2cccc(C(F)(F)F)c2)CCCC1", "activity change": "16.7%"}, {"molecule": "C[C@H](CO)N1C[C@H](C)[C@@H](CN(C)Cc2ccc3c(c2)OCO3)OCc2cnnn2CCCC1=O", "activity change": "19.4%"}, {"molecule": "Cc1ccc(NC2=C(Cl)C(=O)OC2OC(=O)c2ccccc2C)cc1", "note": "(stereo not given)", "activity change": "-89.8% (active)"}, {"molecule": "OC(c1ccccc1)(c1ccccc1)C1CCN(CCCOc2ccccc2)CC1", "activity change": "-28.1%"}, {"molecule": "CCOC(=O)[C@]12CCCC=C1N(Cc1cccc3ccccc13)C(=O)[C@H](CC(=O)NCC13CC4CC(CC(C4)C1)C3)C2", "activity change": "-26.5%"}, {"molecule": "CCOc1cc2[nH]c(=S)n(Cc3ccc(C(=O)NCCOC)cc3)c(=O)c2cc1OCC", "activity change": "0%"}, {"molecule": "CC(=O)NCC(O)c1ccc([N+](=O)[O-])cc1", "note": "(stereo not given)", "activity change": "0.816%"}, {"molecule": "c1ccc(-c2nnc(N3CCOCC3)c3ccccc23)cc1", "activity change": "-6.84%"}, {"molecule": "O=C(NOCc1ccccc1)c1cccc([N+](=O)[O-])c1", "activity change": "-14.2%"}, {"molecule": "CC1(C)Cc2ccccc2-c2nc(CN3CCOCC3)[nH]c(=O)c21", "activity change": "0%"}, {"molecule": "CC1=C(C(=O)N2CCOCC2)CC(CC(=O)NCCCN(C)C)C(=O)N1Cc1ccc(C(C)(C)C)cc1", "note": "(stereo not given)", "activity change": "-21.9%"}, {"molecule": "COC(=O)c1ccc2nc(-c3cccc(Br)c3)c(Cc3ccc(OC)cc3C)n2c1", "activity change": "2.21%"}, {"molecule": "O=C(NC(=O)c1cc(OCC(F)(F)F)ccc1OCC(F)(F)F)Nc1ccccc1", "activity change": "-63.5% (active)"}, {"molecule": "CCOC(=O)C1=NN(c2ccc(Cl)cc2)/C(=C/C2=NCCc3cc(OC)c(OC)cc32)S1", "activity change": "-28.4%"}, {"molecule": "O=C1CC(c2ccccc2)=NN1c1ccc([N+](=O)[O-])cc1", "activity change": "-62.7% (active)"}, {"molecule": "Cc1nn(CC(=O)Nc2ccc(F)cc2)c(=O)c2ccccc12", "activity change": "-1.55%"}, {"molecule": "CC(Sc1nncn1C)C(=O)NCCC1=CCCCC1", "note": "(stereo not given)", "activity change": "1.27%"}, {"molecule": "CCOc1ccc(C(=O)Nc2cccc(SC)c2)cc1", "activity change": "-79.8% (active)"}, {"molecule": "O=C(Nc1cccnc1)c1cc([N+](=O)[O-])ccc1Cl", "activity change": "0%"}, {"molecule": "COC(=O)c1ccc2c(c1)S(=O)(=O)NC2C", "note": "(stereo not given)", "activity change": "5.94%"}, {"molecule": "CCOC(=O)c1cnn2c(SC)ncnc12", "activity change": "-22.6%"}, {"molecule": "O=S(=O)(c1ccc(Cl)cc1)c1nc(-c2ccco2)oc1N1CCCCC1", "activity change": "-10.9%"}, {"molecule": "CCOC(=O)N1CCC(N2Cc3cccc(C(=O)Nc4ccc(S(=O)(=O)N(CC)CC)cc4)c3C2=O)CC1", "activity change": "63.8%"}, {"molecule": "O=C(NNc1nc(N2CCCC2)nc(N2CCCC2)n1)c1ccccc1", "activity change": "-0.122%"}, {"molecule": "COc1ccc(C)cc1S(=O)(=O)NC1CCCCC1", "activity change": "-4.98%"}, {"molecule": "O=S(=O)(c1ccc(F)cc1)N1CCN=C1SCc1cccc(F)c1", "activity change": "12.9%"}, {"molecule": "CCCOc1ccc(-c2c(C(=O)N/N=C/c3ccco3)nnn2-c2nonc2N)cc1", "activity change": "92.5%"}, {"molecule": "Cc1cc(NC(=O)CCN2CCN(Cc3ccccc3)CC2)ccc1Br", "activity change": "-54% (active)"}, {"molecule": "CSc1ccccc1NC(=O)c1ccc2c(c1)CCN2S(C)(=O)=O", "activity change": "-9.72%"}, {"molecule": "O=C(Nc1cccc(C(F)(F)F)c1)c1ccc(N2CCNCC2)c([N+](=O)[O-])c1", "activity change": "-82.2% (active)"}, {"molecule": "CC(C)(C)S(=O)N1Cc2cc(C(=O)NCCCN3CCOCC3)nc(-c3cccc(-c4cc5ccccc5o4)c3)c2[C@H]1CCO", "note": "(stereo not given in full)", "activity change": "-27.7%"}, {"molecule": "O=C(N[C@H]1C/C=C\\C(c2cccc(F)c2)N(Cc2ccccc2)C(=O)C1)OCC1c2ccccc2-c2ccccc21", "note": "(stereo not given in full)", "activity change": "-10%"}, {"molecule": "CC(NC(=O)COC(=O)c1ccc2ccccc2n1)c1ccccc1", "note": "(stereo not given)", "activity change": "2.13%"}, {"molecule": "Clc1ccccc1Nc1nc(NCc2cccs2)nc2ccsc12", "activity change": "42.9%"}, {"molecule": "O=C(Nc1ccc2c(c1)OCCO2)C1c2ccccc2OCC(=O)N1Cc1ccccn1", "note": "(stereo not given)", "activity change": "18.3%"}, {"molecule": "O=C(CCCN1C(=O)C(c2ccccc2)Oc2cccnc21)Nc1ccccc1Br", "note": "(stereo not given)", "activity change": "-9.67%"}, {"molecule": "CC(=O)CC[C@@H](C)O[C@@H]1OC(C)[C@H](O)CC1O", "note": "(stereo not given in full)", "activity change": "29.3%"}, {"molecule": "CC(C)[C@H](NC(=O)c1ccccc1F)C(=O)Nc1cccc(S(=O)(=O)N2CCOCC2)c1", "activity change": "13.4%"}, {"molecule": "O=C(NCCc1ccc(F)cc1)c1ccc(S(=O)(=O)N2CCCCC2)cc1", "activity change": "7.26%"}, {"molecule": "CC1(c2cccc([N+](=O)[O-])c2)CC(C)(C)N(C(=O)c2ccccc2)c2ccccc21", "note": "(stereo not given)", "activity change": "-2.13%"}, {"molecule": "CN(c1ccc(OCC(=O)NC2=NCCS2)cc1)S(=O)(=O)c1ccc(F)cc1", "activity change": "12%"}, {"molecule": "OCCC1CN(Cc2ccc3nsnc3c2)CCN1C1CCCCC1", "note": "(stereo not given)", "activity change": "36.7%"}, {"molecule": "C=CCn1c(=N)n(CC(O)COc2ccc(OC)cc2)c2ccccc21", "note": "(stereo not given)", "activity change": "-22.5%"}]}]}
